The list is not random: actives were taken first. Their share in the collection is about 19%.
HT1080 IDH1KD tx: toxicity to HT-1080 IDH1 knockdown cells (counter line) | HT-1080 IDH1 knockdown viability, ATP luminescence, 48 h | Potency, µM (series often up to 46.1 µM), for inactives: at the highest dose activity, negative = toxicity, hits mostly cytotoxic | 360,000 compounds, 2% hits | AID 686971;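 also: potency is read from the fitted curve at half-maximal effect; 0% = DMSO wells and -100% = cell-free medium wells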
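Cytotoxicity counter-line: IDH1KD HT-1080, 48 h, CellTiter-Glo. Curves classed by r2, magnitude and activity.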
HT1080NT lethal: kills 2HG-producing HT-1080-NT fibrosarcoma cells | Potency, µM (top dose mostly 46.1 µM), for inactives: at the top dose activity, negative = less viability, usual class: cytotoxic | 360,000 compounds, 1.6% hits | AID 686970 | HT-1080-NT fibrosarcoma viability, CellTiter-Glo ATP luminescence, 48 h;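 also: NT is the 2HG producing partner of a matched IDH1 knockdown line; potency is read from the fitted curve at half-maximal effect; 0% = DMSO-treated cells and -100% = media-only wells without cells; nearly all actives have a fitted effect of over 55% in size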
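Viability by CellTiter-Glo luminescence after 48 h compound exposure at 37C of HT-1080-NT cells (750/well, RPMI, 5% FBS). % activity scaled between DMSO wells and medium-only wells, then curve-fitted and categorized by curve class.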
TDP1 cell noCPT: qHTS for Inhibitors of human tyrosyl-DNA phosphodiesterase 1 (TDP1): qHTS in cells in absence of CPT. Potency, µM (doses to about 46.2 µM), without a hit: at the top dose activity change, negative = growth inhibition, hits mostly inhibitors. 420,000 compounds, 15% hits. AID 686978, 2013. DT40 Tdp1-/- hTDP1 cells, no CPT, ATP luminescence, 48 h; also: potency is read from the fitted curve at half-maximal effect; nearly all actives have a fitted effect of over 55% in size
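Camptothecin absent (DMSO only). Human TDP1-complemented DT40 knockout cells, 400 cells/well, 37 °C for minimum 48 hr; ATP measured via CellTiter-Glo, 30 min dark incubation, luminescence.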
TDP1 cell CPT: growth inhibition of DT40 Tdp1-/-;hTDP1 cells with camptothecin (screen for TDP1 inhibitors) | chicken DT40 Tdp1-/-;hTDP1 cells + 20 nM CPT, ATP luminescence, 48 h | Potency, µM (doses to about 46.2 µM), for inactives: top-dose activity change, negative = growth inhibition, actives largely listed as inhibitors | 420,000 compounds, 12% hits; also: potency is read from the fitted curve at half-maximal effect; nearly all actives have a fitted effect of over 55% in size
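Cell growth measured by CellTiter-Glo luminescence after a minimum 48 h, 37 C compound exposure with 20 nM CPT in Tdp1-knockout DT40 cells stably expressing hTDP1, seeded 400/well; qHTS titration format.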
IL1B secr inh: inflammasome signaling inhibition, IL-1 beta readout. 360,000 compounds, 4.7% hits. AID 743279. activity change, % at 57.5 µM. THP-1 LPS/ATP IL-1B secretion, AlphaLISA, 16 h; stronger effect = lower value; in the data active = activity change below about -50%; inconclusive = mostly about -30% to -49%
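Secreted IL-1B measured by AlphaLISA bead assay after 16 h compound exposure of THP-1 cells; compounds (final up to 57.5 uM) added 1 h before LPS (250 ng/mL) and ATP (1.25 mM) stimulation; lower signal means less secretion.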
* hit, by the source's call; ? = inconclusive; · = not tested or not shown. Unless noted, calls follow the shape of the dose curve; as a rule, active = well fitted curve in the direction sought with a large enough effect; inconclusive = small, poorly fitted or top-dose-only effect, or another doubt; inactive = no such curve, though single readings can be large; an effect the other way counts as inactive or inconclusive. Unless noted, % is scaled to controls: 0 for no effect and ±100 for the full control effect.

SMILES	HT1080 IDH1KD tx	HT1080NT lethal	TDP1 cell noCPT	TDP1 cell CPT	IL1B secr inh
Cn1nc(C(C)(C)C)cc1NC(=O)C1(C)CCN1C(=O)c1ccccc1CCc1ccccc1 (centres undefined)	?	?	?	18.4µM*	-5.3
CC(C)(C)NC(=O)CSc1nc2ccc(NC(=O)CSc3nnnn3Cc3ccccc3)cc2s1	16.4µM*	-5.1%	10.3µM*	8.2µM*	-29.1
CCOC(=O)c1cccc(NC(=O)N[C@@H](C)C(=O)OC)c1	16.1%	18.5%	-1.4%	-5.2%	4.4
CC(C)CC(=O)Nc1cccc2c1C(=O)N(c1ccccc1)C2=O	1.0%	5.2%	2.9%	3.1%	12.1
COc1ccc(C(=O)CSc2nc3ccc([N+](=O)[O-])cc3[nH]2)cc1	0.0%	1.7%	16.4µM*	?	-2.4
Cc1ccc2cc(CNC(C)C)c(=O)[nH]c2c1	-0.6%	-10.3%	-16.2%	-4.6%	18.2
CC(=O)Nc1ccc(NC(=O)C(NS(=O)(=O)c2cccc3nsnc23)C(C)C)cc1 (centres undefined)	12.5%	0.1%	23.1%	11.7%	44.5
Cn1c(SCc2ccccc2)nc(N)c(N=O)c1=O	-14.4%	-4.7%	14.6µM*	?	?
COc1ccc2nc(N3C(=O)CC(C(C)c4ccccc4)C3=O)sc2c1 (centres undefined)	15.8%	5.7%	-10.4%	3.0%	-0.4
Cc1ccsc1C(=O)C1CCCN(Cc2cccn2-c2ccc(Cl)cn2)C1 (centres undefined)	?	?	25.9µM*	23.1µM*	-76.4*
COc1ccc(N2C(=S)N=C(Nc3ccccc3)C23CCCCC3)cc1	-13.2%	-1.8%	-13.6%	?	16.3
CCOc1ccccc1NC(=O)c1ccc(Cl)c(NC(=O)CC(c2ccccc2)c2ccccc2)c1	-16.1%	-15.8%	?	18.4µM*	9.9
COc1ccc(OCC(=O)NNC(=S)NC(=O)C2CC2)cc1	?	-8.8%	?	16.4µM*	29.4
O=C(c1ccco1)N1c2ccccc2Sc2ccccc21	?	-9.2%	?	?	-50.2*
CCn1cc2nc(SCC(=O)Nc3ccc(C)cc3C)n(Cc3ccc(C)cc3)c(=O)c2n1	·	·	5.17µM*	3.66µM*	·
COCCCNC(=O)CC1C[C@H](C(=O)N2CCOCC2)[C@@]2(CCC3CCCC3)c3[nH]c4ccc(OC)cc4c3CCN2C1=O (some centres undefined)	6.9%	-0.6%	-21.5%	?	-1.9
COc1ccc(N2CCN(Cc3nc4scc(-c5cccs5)c4c(=O)[nH]3)CC2)cc1	0.9%	9.5%	?	-8.4%	-69.0*
CC(C)NC(=O)CSc1ncccc1-c1nc2ccccc2[nH]1	-1.8%	-0.1%	-19.5%	-2.7%	-1.7
CCOC(=O)c1ccc(NC(=O)c2c(NCc3cc(OC)c(OC)cc3OC)sc3c2CCCC3)cc1	·	·	?	23.1µM*	·
CCc1ccc(S(=O)(=O)Nc2ccc(-c3ccc4nncn4n3)cc2)s1	-13.7%	-4.4%	?	?	30.8
O=C(Nc1ccncc1)Nc1ccc(F)c(Cl)c1	-3.5%	-7.0%	?	16.4µM*	?
Cc1noc(C)c1NC(=O)N(C)C[C@@H]1OCc2ccccc2-c2c(n(C)c3ccccc23)C(=O)N([C@H](C)CO)C[C@H]1C	8.3%	4.1%	?	-24.9%	-5.1
Cc1[nH]c2ccc(F)cc2c(=O)c1SC(F)(F)C(F)C(F)(F)F (centres undefined)	?	-28.5%	?	?	-1.9
CC(=O)Nc1sc2c(c1CN1CCN(C)CC1)CCCC2	13.1%	12.6%	6.6%	2.2%	-0.5
COc1cccc(NC(=O)Nc2ccc(C)c(Cl)c2)c1	-19.9%	-0.9%	?	?	-23.5
SMILES	HT1080 IDH1KD tx	HT1080NT lethal	TDP1 cell noCPT	TDP1 cell CPT	IL1B secr inh
CCNC(=S)NNC(=O)c1cc(-c2cc(C)ccc2C)nc2ccccc12	-10.0%	-3.0%	14.6µM*	14.6µM*	5.0
CCN(CC)c1ccc(C(=O)NNC(=O)C2CCN(c3ncnc4sc(C)c(C)c34)CC2)cc1	3.7%	3.4%	?	?	-3.9
Cc1cccc(NC(=O)c2nc[nH]c2C(=O)NCCCNC(=O)c2[nH]cnc2C(=O)Nc2cccc(C)c2)c1	12.1%	11.7%	?	-2.2%	-0.8
CCn1c(C)c(C)c2cc(C(=O)Nc3cccc(Cl)c3)ccc21	-21.8%	-5.8%	18.4µM*	?	?
COc1ccc(-c2cc(C(=O)N3CC(C)CC(C)C3)c3ccccc3n2)cc1 (centres undefined)	1.1%	1.7%	20.6µM*	?	?
COc1cc(OC)cc(C(=O)NNC(=S)NC(=O)c2cccnc2)c1	0.0%	10.8%	3.66µM*	?	-0.3
COC(=O)C(C(=O)OC)c1ccccc1CNS(=O)(=O)c1ccc(C)cc1	12.4%	-0.3%	-20.0%	?	11.7
CCOc1cc2[nH]c(=O)n(Cc3ccc(C(=O)NCCCN4CCC(C)CC4)cc3)c(=O)c2cc1OCC	?	?	23.1µM*	?	18.0
COc1cccc(-n2cc(C(=O)NCCCOC(C)C)c3ccccc3c2=O)c1	-0.3%	2.3%	6.3%	-8.7%	-23.8
Cc1ccc(CCNS(=O)(=O)c2cc3c(cc2Cl)NC(=O)CO3)cc1	-0.6%	3.7%	-20.4%	-21.9%	29.8
COc1ccc(Cl)cc1NC(=O)CSC1=NN2CCCC(=O)N=C2S1	-23.1%	-5.7%	11.6µM*	?	18.6
CN(Cc1ccccc1)c1ccc2cc(S(=O)(=O)N3CCCCC3)ccc2n1	·	·	9.2µM*	10.3µM*	·
CCC1(c2ccc(F)cc2)NC(=O)N(CC(=O)Nc2ccccc2Cl)C1=O (centres undefined)	0.0%	-16.5%	-18.5%	8.2%	15.5
Cn1c2c(sc1=O)CCC2	13.1%	18.5%	1.3%	-0.6%	2.0
CC(C)C[C@H]1CN([C@@H](Cc2ccc(O)cc2)CN2CCCC2CN2C(=S)NC[C@@H]2Cc2ccccc2)C(=S)N1CC1CCCCC1 (some centres undefined)	-4.0%	-17.4%	14.6µM*	16.4µM*	-29.1
Nc1ncnc2c1ncn2[C@@H]1O[C@H](CNCc2c(OCc3ccccc3F)ccc3ccccc23)[C@@H](O)[C@H]1O	-10.1%	-13.9%	?	?	-58.3*
COc1ccc(C(=S)NCS(=O)(=O)c2ccc(C)cc2)cc1	9.2%	21.0%	?	?	-99.6*
O=C(COc1ccc(Cl)cc1)Nc1ccccc1C(=O)NCc1cccnc1	-1.4%	-8.3%	23.1µM*	?	-27.7
NC(c1ccccc1)c1csc(Nc2ccccn2)n1 (centres undefined)	-15.1%	-15.8%	20.6µM*	?	?
O=C(NCCc1ccccc1)c1cc([N+](=O)[O-])ccc1N1CCOCC1	-2.3%	-9.5%	-23.3%	?	-18.0
COc1ccc(C(=O)Nc2cc(Cl)ccc2OC(=O)c2ccc(OC)cc2)cc1	-9.5%	0.0%	?	?	-6.8
Cc1cccc(C)c1OCC(=O)N1CCc2ccccc2C1	13.5%	9.4%	?	?	-81.9*
COc1ccc(C(=O)NC(=S)NNC(=O)c2ccc(NC(=O)C(C)C)cc2)cc1	-14.7%	-9.7%	14.6µM*	16.4µM*	-3.6
CCOC(=O)c1nc(Nc2ccc(N3CCOCC3)cc2)c2ccccc2n1	1.7%	3.4%	?	?	-84.3*
